Source: PubChem BioAssay (National Center for Advancing Translational Sciences (NCATS))
Pf Dd2 inh = qHTS Primary assay for Inhibitors of Plasmodium falciparum Dd2 growth in vitro | AID 1347417, 2020 | P. falciparum Dd2 growth, SYBR Green, 72 h | Potency, µM (titrated, usually from 28.9 µM), without a hit: at the top dose activity, negative = inhibition, hits mostly inhibitors | actives 4.3% (n = 120,000); active means well fitted inhibition curve with a large enough effect;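 further: plate controls were DMSO vehicle for no effect and reference drug for full effect; nearly all actives have a fitted effect of over 65% in size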
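Readout: SYBR Green fluorescence, 485 nm excitation, 535 nm emission, after ~16 h lysis at 37C. Before that, Dd2-infected red cells (2.5% hematocrit) grew 72 h with compound, 29 uM top final concentration.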
* marks the source's active call; other numbers are inactive results; i = inactive; ! = not active in a repeat; [ ] = another dose, or the depositor's remark. Many of the other results were omitted from the sample, so hits are more common in it than they were. Potency means the concentration at half of the fitted maximal effect.

SMILES | Pf Dd2 inh
O=C(Nc1ccc(O)c(-c2nc3ccccc3o2)c1)c1ccc(Br)cc1 | 2.8µM*
O=c1oc2c(CN3CCOCC3)c(O)ccc2cc1-c1ccc(Cl)cc1 | 7.1µM*
CC1(C(=O)O)CCN(C(=O)c2ccc(F)cc2)CC1 | 7%[44.1 µM]
CCc1cccc(C)c1NC(=O)Cn1cccc1-c1nc(-c2ccc3c(c2)OCO3)no1 | -11%
Cc1ncoc1C(=O)N1CCCC(CCc2ccc(F)c(F)c2)C1 (stereo not drawn) | -5%
O=C1CCN(S(=O)(=O)c2ccccc2)CCCN(C(=O)c2ccc3ccccc3n2)CCN1 | 11µM*
Cc1noc(C)c1CCC(=O)N1C[C@@H](CO)[C@H](c2ccccn2)C1 | 4%
COc1ccc(S(=O)(=O)N(CCc2ccccc2)CC(=O)NCc2ccccc2)cc1 | i
COc1cccc(-c2nc(SCc3ccc(C)cc3)n3[nH]c(=O)cc3n2)c1 | i
O=C(COc1ccccc1)N1C[C@@H](CO)[C@H](c2ccccn2)C1 | 0%
O=C(c1cc(F)ccc1F)N1CCC[C@H]1c1nc(-c2ccccc2)no1 | 3%
CCOC(=O)c1cnc2ccc(OCC)cc2c1NCCc1ccc(OC)c(OC)c1 | 4.5µM*
O=C(NC1CCN(c2cc(-c3ccc(Cl)cc3)[nH]n2)C1)c1ccncc1 (stereo not drawn) | i
Cc1cc(C(=O)N2CC(F)(F)C[C@H]2c2nnc(C3CC3)o2)c(C)o1 | -3%
Cc1ccc2nc(N3CCN(C(=O)C4CC4)CC3)sc2c1 | 33%
Cn1cccc1C(=O)N[C@H]1C[C@@H](C(=O)O)N(C(=O)CSCC(=O)N2C[C@@H](NC(=O)c3cccs3)C[C@H]2C(=O)O)C1 | 14%
Cn1cncc1C(=O)N1CCCn2ccnc2C1c1ccccc1 (stereo not drawn) | -6%
O=C(N[C@H]1C[C@@H](CO)N(Cc2cccs2)C1)c1cccnc1 | 5%
COC(=O)c1sc(-c2ccccc2)cc1NC(=O)c1cccc(F)c1 | i[5.79 µM]
CCCCN(C)CCCNC(=O)Cn1ncc2c3ccccc3n(Cc3cccc(Cl)c3)c2c1=O | 5.6µM*
Cc1ccc(-c2c(C(=O)NCc3ccc(F)cc3)oc(=O)c3ccccc23)cc1 | 15%
COCCn1c(C)cnc1CC1CCCN(S(=O)(=O)c2cccc(F)c2)C1 (stereo not drawn) | 8.9µM*
COc1ccc(C(=O)N2CCC(N3CC4CC(C3)[C@H]3CCCC(=O)N3C4)CC2)c(C)c1 (stereo partly drawn) | -7%
CCCC(=O)NCC(c1ccc2c(c1)OCO2)N1CCN(c2ccc(F)cc2)CC1 (stereo not drawn) | -18%
Cc1nc(C(=O)N2CCOc3c(O)cc(-c4cccc(Cl)c4)cc3C2)c(C)o1 | -19%
SMILES | Pf Dd2 inh
COc1cc(NC(=O)Cn2cccc2-c2nc(-c3ccc(OC)c(F)c3)no2)cc(OC)c1 | -20%
CCOCC(=O)N[C@H]1CN(Cc2nc(C)c(C)n2C)C[C@@H]1C(C)C | -27%
O=C1NCCCCCCN(C(=O)CC2CCCCC2)[C@H]2C[C@H](c3nc(-c4cnccn4)no3)C[C@@H]12 | -10%
Cc1ccc(NC(=O)C2CCN(S(=O)(=O)c3cccc4nsnc34)CC2)cc1 | -15%
CCCNC(=O)N1CCC(O)(c2csc(CN3CC[C@@H](O)C3)n2)CC1 | 28%[44.1 µM]
COC1CCN(c2ccc(-c3nc(COc4ccccc4)no3)cn2)CC1 | i
Cc1cc(C)cc(N2CCN(Cc3cn(-c4ccccc4)nn3)CC2=O)c1 | 11µM*
COc1ccc(-c2cn3cccnc3n2)cc1NC(=O)Nc1cc(C)ccc1C | 11µM*
Cc1ccc(C(O)Cn2ccn3nc(-c4ccc(F)cc4)cc3c2=O)cc1 (stereo not drawn) | i
O=c1[nH]c(C2CCCN(Cc3ccccc3)C2)nn1-c1ccccc1 (stereo not drawn) | -22%[44.1 µM]
Cc1ccc(NC(=O)CN2C(=O)CCSc3ccc(S(=O)(=O)N4CCCC4)cc32)cc1C | 13%
Cc1cc(OC2CNC2)ccc1F | -12%[44.1 µM]
COc1ccc(Cn2c(SCc3ccc(C(=O)NCc4ccc(C)cc4)cc3)nc3cccnc32)cc1 | 10µM*
Cn1nnnc1SCCCNCc1cc(Br)ccc1OCc1ccccc1F | 7.9µM*
CCc1ccc(Nc2nc(-c3cc4cccc(OC)c4oc3=O)c(CC)s2)cc1 | 11µM*
COc1ccc(-c2cc(N3CCC(NC(=O)c4ccc(F)c(Cl)c4)C3)n[nH]2)cc1 (stereo not drawn) | -2%
O=C(C1CC1)N1CCCC2(CN[S+](=O)([O-])c3cccnc3O2)C1 (stereo not drawn) | 13%
C#CCNC(=O)C[C@@H]1c2nc(NC(=O)c3c(F)cccc3F)sc2C[C@@H]2[C@](C)(CO)[C@H](O)CC[C@]21C | i
O=C(C1CC1)N1CCCC2(Cc3ccccc3NC2=O)C1 (stereo not drawn) | -8%[44.1 µM]
OC(c1cccc(C(F)(F)F)c1)c1nc(Nc2ccc(F)cc2F)n[nH]1 (stereo not drawn) | i
O=C(N[C@@H]1CCN(C(=O)CSc2ccccn2)C[C@H]1O)c1ccncc1 | -10%
CCNC(=O)CC1=C2CCCCC2N(C)C1=O (stereo not drawn) | -17%
COc1ccc(NC(=O)N2CCN(Cc3nc4ccc(C)cc4o3)CC2)cc1OC | 30%
CCN1CCN(C(c2ccccc2Cl)c2c(O)cc(C)n(Cc3ccco3)c2=O)CC1 (stereo not drawn) | 10%
O=C(c1cccs1)N1CC(c2noc(C3CCCN3CC3CC3)n2)C1 (stereo not drawn) | 4µM*
SMILES | Pf Dd2 inh
CC(C)CCN1C(=O)CC[C@]2(C(=O)NC3CC3)CCCC[C@@H]12 | 25%
CCC(=O)Nc1sc2c(c1C(=O)Nc1ccc(OC)cc1)CCC(C(C)(C)C)C2 (stereo not drawn) | -2%
COCCN1C(=O)c2ccccc2C(C(=O)Nc2nc3ccccc3s2)C12CCCCC2 (stereo not drawn) | 2.5µM*
CCOCCOC1CCN(C(=O)Nc2cccc(C)c2)CC1 | 13%
COc1ccc(-c2cc(N3CCC(NC(=O)Cc4ccc(Cl)cc4)CC3)n[nH]2)cc1 | -13%
COc1ccc(C(=O)N2CCC(N3C[C@H](O)C[C@H]3C(=O)NCc3cccnc3)CC2)cn1 | -5%
Cc1ccc(CN2CCC(C3CCN(S(C)(=O)=O)CC3)C2)o1 (stereo not drawn) | i
O=C(Nc1cccc(Cl)c1Cl)c1ccc2c(c1)N(Cc1cccc(Cl)c1)C(=O)c1ccccc1S2=O (stereo not drawn) | 66%[0.594 µM]
c1cncc(OCc2nc(C3CCNCC3)no2)c1 | 12%
CSc1cccc(NC(=O)C2CCN(c3nc4ccccc4[nH]3)CC2)c1 | i
O=C(NCC1(COc2ccccc2)C[C@@H](O)[C@@H](O)C1)C1CCCC1 (stereo partly drawn) | -7%[44.1 µM]
CCOC(=O)c1c(NC(=O)c2ccc(Br)cc2)sc2c1CCCC2 | 1%
COC[C@@H]1CN(C(=O)Cc2c(F)cccc2Cl)C[C@H]1C(N)=O | 20%
O=C(N[C@@H]1CN(Cc2ccc(F)cc2Cl)C[C@H]1CO)C1CCC1 | 8.9µM*
O=C(c1ccc(Cl)s1)N1CCC(n2cnnc2-c2ccccc2)C1 (stereo not drawn) | i
Cn1nccc1C(=O)NC1CCN(c2cc(-c3ccccc3)[nH]n2)CC1 | i
O=C(NC1CCN(Cc2ccccc2)CC1)c1ccc(Cn2c(=O)c3ccccc3n(Cc3ccc(F)cc3)c2=O)cc1 | 10µM*
